Results as given in PubChem BioAssay AID1053197 (The Scripps Research Institute Molecular Screening Center, 2014).
In all, about 370,000 compounds went through this assay and about 2,600 (0.7%) were called active.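 The calls were made as follows: active = inhibition above a cutoff: mean of compounds within the control limits plus 3 SD of those (cut at about 17% in these data); inactive = the rest.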 The entries come from a sample that favours actives as a whole.

Each molecule was assayed against Sialate O-acetylesterase (Homo sapiens) (UniProt Q9HAT2) (assay: blockers of sialate O-acetylesterase activity-probe labeling – biochemical, fluorescence polarization, FP-Rh probe, 1536-well HTS, primary screen (AID 1053197;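 also: 0% = plate median of compound wells and 100% = probe without SIAE protein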)). Settings: SIAE FP-Rh probe binding, at 9.66 µM, active compounds read high.
Sialate O-acetylesterase (Homo sapiens), sequence (Q9HAT2 whole entry, looked up): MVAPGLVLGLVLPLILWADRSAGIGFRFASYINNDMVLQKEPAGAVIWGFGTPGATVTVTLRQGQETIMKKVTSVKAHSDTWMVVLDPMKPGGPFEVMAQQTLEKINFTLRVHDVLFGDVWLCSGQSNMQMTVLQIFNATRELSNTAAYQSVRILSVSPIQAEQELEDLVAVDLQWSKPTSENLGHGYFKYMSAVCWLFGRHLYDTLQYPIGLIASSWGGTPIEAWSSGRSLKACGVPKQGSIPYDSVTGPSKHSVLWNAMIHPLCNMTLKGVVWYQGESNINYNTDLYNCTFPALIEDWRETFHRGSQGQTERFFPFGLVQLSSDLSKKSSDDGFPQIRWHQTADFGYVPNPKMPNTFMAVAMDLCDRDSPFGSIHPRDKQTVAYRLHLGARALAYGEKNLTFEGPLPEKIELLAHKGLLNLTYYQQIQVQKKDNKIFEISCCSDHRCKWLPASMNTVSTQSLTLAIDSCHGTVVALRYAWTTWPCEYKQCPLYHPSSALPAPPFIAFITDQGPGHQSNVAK
NC(=O)C1CCN(C(=O)COc2cccc3cccnc23)CC1 was tested, and the inhibition was 4% (inactive). With COc1ccc(/C=N/Nc2ncnc3sc4c(c23)CCCC4)cc1O the inhibition was -1.15% (inactive). In the case of COc1ccc(NC(=O)/C(N=Nc2cccc(S(=O)(=O)Nc3ccc(SC(F)F)cc3)c2)=C(\C)O)cc1, the inhibition is reported as 17.2% (active). In the case of CCCC1CCC2(CCCN2CCOC(=O)NCc2ccccc2)CC1 (configuration not stated), the inhibition is reported as -1.37% (inactive). In the case of CN(C)S(=O)(=O)c1ccc(NC(=O)COC(=O)c2n[nH]c3ccccc23)cc1, the inhibition is reported as -22.8% (inactive). For COC(=O)C1CN(Cc2ccc(F)cc2)CCS(=O)(=O)N1Cc1ccc(Cl)cc1 (configuration not stated), the inhibition was -1.35% (inactive). In the case of O=c1[nH]n(-c2ccc([N+](=O)[O-])cc2)c(=O)c2ccccc12, the inhibition is reported as 31.2% (active). In the case of Cc1cccc(Cn2c(N3CCN(c4ccccc4)CC3)nc3c2c(=O)n(C)c(=O)n3C)c1, the inhibition is reported as -1.65% (inactive). In the case of Oc1ccc(N=Cc2sc3ccccc3c2Cl)cc1, the inhibition is reported as 22.5% (active). For NS(=O)(=O)c1ccc(NC(=O)COC(=O)c2c3c(nc4ccccc24)/C(=C\c2ccc4c(c2)OCO4)CCC3)cc1, the inhibition was 43.9% (active). In the case of Cc1ccc(C(=O)N(Cc2ccccn2)CC2CCCO2)cc1 (configuration not stated), the inhibition is reported as -2.59% (inactive). With O=C1CC[C@@H](COc2ccc3[nH]cc(-c4ccccc4)c3c2-c2ccccc2)N1 the inhibition was 3.06% (inactive). With O=C(NCCCc1ccccc1)[C@H](Cc1ccccc1)NC1(C(=O)NCCc2c[nH]c3ccccc23)CCC1 the inhibition was 4.77% (inactive). For COc1ccc(Cn2cc(CN3[C@@H](CC(C)C)COc4cc(Br)ccc4S3(=O)=O)nn2)cc1, the inhibition was 0.93% (inactive). With CC(C)(C)c1ccc(C(=O)Nc2cc(Cl)c(Br)cc2C(=O)O)cc1 the inhibition was -77.3% (inactive). For Cc1nc(-c2ccc(Cl)cc2)sc1C1(C)CC(c2ccc(Br)cc2)=NO1 (configuration not stated), the inhibition was -4.52% (inactive). C=CCN1[C@H](CC(C)C)COc2cccc(N3CCCC3)c2S1(=O)=O was tested, and the inhibition was 6.71% (inactive). With COc1ccccc1C(=O)NC1CCCCN(C(C)C)C1=O (configuration not stated) the inhibition was 0.76% (inactive). Clc1ccc(-n2c(COc3ccccc3)nnc2SCc2nc3ccccc3[nH]2)cc1 was tested, and the inhibition was -2.83% (inactive). In the case of CC(=O)Nc1ccc(S(=O)(=O)Nc2ccc(N3CCCCC3)cc2)cc1, the inhibition is reported as 22.2% (active). For CCCCN1CCN(C(=O)c2ccc3c(c2)NC(=O)C(C)(C)O3)CC1, the inhibition was -0.65% (inactive). For Oc1cc2c(cc1O)CN(C(=S)NCCc1ccc(Cl)cc1)CCC2, the inhibition was 2.67% (inactive). With CCOc1ccc(Nc2nc(Cc3nnc(SCC(=O)c4ccc(C)cc4)o3)cs2)cc1 the inhibition was 18.2% (active). CCN1N=C(c2ccccc2)CCC1=O was tested, and the inhibition was -3.71% (inactive). In the case of C#CCNC(=O)C[C@H]1C[C@@]2(C(=O)OC)C(=C[C@H](C(C)C)O[C@@H]2C2CC2)N(Cc2ccco2)C1=O, the inhibition is reported as 4.68% (inactive). In the case of O=C(c1ccccc1)c1ccc(-c2ccccc2C(=O)NC2CCCCN(Cc3ccc(Cl)cc3)C2=O)cc1 (configuration not stated), the inhibition is reported as 1.39% (inactive). With CCSc1nc(O)c(C(c2cccc(OC)c2)c2c(O)nc(SCC)[nH]c2=O)c(=O)[nH]1 the inhibition was -2.73% (inactive). Oc1ccc(N2CCN(C(=S)NCc3ccccc3)CC2)cc1 was tested, and the inhibition was 10.2% (inactive). In the case of NS(=O)(=O)c1ccc(NC(=S)NC(=O)c2cccnc2)cc1, the inhibition is reported as 1.85% (inactive). In the case of CCN(CC)CCCC(C)n1c2nc(=O)[nH]c(=O)c-2nc2cc(Cl)ccc21 (configuration not stated), the inhibition is reported as 29.6% (active). In the case of O=C(O)Cc1sc(-c2ccccc2)nc1-c1cccs1, the inhibition is reported as 23.1% (active). For CC(=O)Nc1ccc(S(=O)(=O)N2CCN(C3CCCCCCC3)CC2)cc1, the inhibition was 1.94% (inactive). In the case of CCOC(=O)C1=C(O)/C(=C/c2ccc(OCC(=O)Nc3ccc(C)cc3)cc2)N=C1C, the inhibition is reported as -21.7% (inactive). For Cc1cc(C)cc(NC(=S)NCCCN2CCOCC2)c1, the inhibition was -2% (inactive). In the case of C[C@H](C(=O)N(C)c1ccccc1)[C@@H](O)c1ccc(Cl)cc1, the inhibition is reported as -3.9% (inactive). In the case of COCC1CCN(C(=O)c2ccc3oc(Cc4ccccc4)nc3c2)C1 (configuration not stated), the inhibition is reported as -5.51% (inactive). For CCC(NC(=O)C1C2C=CC3(CN(Cc4ccccc4)C(=O)C13)O2)c1ccccc1 (configuration not stated), the inhibition was 0.07% (inactive). In the case of N#Cc1ccccc1OC[C@@H](O)CN1CCC(C(O)(c2ccccc2)c2ccccc2)CC1, the inhibition is reported as 3.53% (inactive). For O=C(CC[C@H]1O[C@@H](n2ccc(=O)[nH]c2=O)[C@H](O)[C@@H]1O)N[C@H](Cc1ccccc1)C(=O)NCCCN1CCCC1=O, the inhibition was 47.1% (active). In the case of CCC1(C)COC(c2ccc(OC)c(OC)c2)OC1 (configuration not stated), the inhibition is reported as -0.64% (inactive). In the case of Cc1ccc(C)c(NC(=O)CCS(=O)(=O)c2ccccc2)c1, the inhibition is reported as -0.04% (inactive). With Cc1cccc(C(=O)N2CCC(c3nc4ccccc4s3)CC2)c1 the inhibition was 1.7% (inactive). In the case of Cc1ccc(C(=O)N/C(=C/c2ccc(-c3cccc([N+](=O)[O-])c3)o2)C(=O)NCCCN(C)C)cc1, the inhibition is reported as 21.2% (active). With Cc1cc(=O)[nH]c(SCC(=O)Nc2ccc(F)cc2F)n1 the inhibition was -0.82% (inactive). O=C(NCCC1=CCCCC1)C1CCN(S(=O)(=O)c2ccc(Cl)s2)CC1 was tested, and the inhibition was -2.35% (inactive). Cc1nc2ccc(C(=O)N3CCN(C(=O)C(C)(C)C)CC3)cc2n1C1CCCC1 was tested, and the inhibition was 1.16% (inactive). With COc1ccc2[nH]cc(CCN3C(=O)c4ccc(C(=O)O)cc4C3=O)c2c1 the inhibition was 11.4% (inactive). For Cc1cc(=O)[nH]c(SCC(=O)Nc2ccc(Cl)cc2C)n1, the inhibition was 1.99% (inactive). With COC(=O)c1cc(S(=O)(=O)N2CCN(C(=O)C3CCCO3)CC2)cn1C (configuration not stated) the inhibition was -4.53% (inactive). COc1ccc(N2CCN(c3ccc([N+](=O)[O-])nc3)CC2)cc1 was tested, and the inhibition was 27.9% (active). O=C1CC(c2ccc3c(c2)OCO3)N=C2N(CC3CC3)C/C(=C/c3ccccc3)N12 (configuration not stated) was tested, and the inhibition was 6.68% (inactive). In the case of Cc1cc(C)cc(C(=O)NCC(=O)OCC(=O)N2CCCCC2)c1, the inhibition is reported as 2% (inactive). With O=[N+]([O-])c1ccccc1NCc1ccc(Cl)cc1 the inhibition was 0.44% (inactive). With COC(=O)[C@@]12CCCCC3=C1N(CCC3)C(=O)[C@H]2CC(=O)NCc1cccc2ccccc12 the inhibition was 3.42% (inactive). CNCC(O)c1ccc(O)c(O)c1 (configuration not stated) was tested, and the inhibition was 4.81% (inactive). For Nc1cccc(S(=O)(=O)Nc2ccc(SC(F)F)cc2)c1, the inhibition was -5.85% (inactive). With CN(C)[C@H]1CCN(c2cccc3c2S(=O)(=O)N2CC[C@H](C2)O3)C1 the inhibition was -4.89% (inactive). For COc1cc(NC(=O)C2CCCN(S(=O)(=O)c3ccc(C(C)(C)C)cc3)C2)cc(OC)c1 (configuration not stated), the inhibition was -0.78% (inactive). In the case of COc1ccc(CCNc2ncnc3nc[nH]c23)cc1OC, the inhibition is reported as 32.2% (active). For O=C(CC[C@H]1O[C@@H](n2ccc(=O)[nH]c2=O)[C@H](O)[C@@H]1O)N[C@H](Cc1ccccc1)C(=O)NCc1ccco1, the inhibition was 1.02% (inactive). For CCOc1ccc(-n2c(SCC(=O)Nc3cc(C)c(NC(=O)c4ccccc4)cc3OC)nnc2-c2cccs2)cc1, the inhibition was -1.97% (inactive). In the case of Cc1cccc(N2C(=O)SC(SC(=Nc3ccccc3)Nc3ccccc3)C2=O)c1 (configuration not stated), the inhibition is reported as 18.1% (active). COC(=O)C1CN(CCc2ccccc2)CCS(=O)(=O)N1Cc1ccc(F)cc1 (configuration not stated) was tested, and the inhibition was 4.17% (inactive). For O=C(NCc1cccs1)c1ccc2c(c1)ncn2C1CCCC1, the inhibition was 6.82% (inactive). With O=C(Cn1cncn1)N/N=C/c1c2ccccc2cc2ccccc12 the inhibition was -1.87% (inactive). In the case of COc1ccc2c(C(C)c3ccc(N)cc3)cn(C)c2c1 (configuration not stated), the inhibition is reported as 15.5% (inactive). With COc1ccc(C2C3=C(OC(C)=O)c4ccccc4C3=Nc3c2c(=O)n(C)c(=O)n3C)cc1 (configuration not stated) the inhibition was 1.68% (inactive). CCOc1ccc(Oc2c(Cl)cnn(-c3ccc(C)cc3)c2=O)cc1 was tested, and the inhibition was -1.82% (inactive). With CSc1ccc(Oc2cccc3c2S(=O)(=O)N([C@H](C)c2ccccc2)C[C@@H](COCc2ccccc2)O3)cc1C the inhibition was -4.88% (inactive). For CNS(=O)(=O)c1ccc2c(c1)[nH]c(=S)n2C, the inhibition was 18.6% (active). In the case of O=C(Nc1cccc(Cl)c1)OC1CC2CC1[C@H]1CCCCN1[C@H]2Cc1ccccc1 (some centres not stated), the inhibition is reported as -4.13% (inactive). O=C(CSc1nnc(-c2ccccn2)n1-c1ccccc1)Nc1ccc2cn[nH]c2c1 was tested, and the inhibition was 1.79% (inactive). In the case of CN(c1ccc(O)cc1)c1nc(-c2cccnc2)cs1, the inhibition is reported as 7.08% (inactive). For CCOC(=O)N1CCN(C(=O)CSc2ccc(Cl)cc2)CC1, the inhibition was 19% (active). With CCOC(=O)C1(Cc2ccccc2)CCN(Cc2cn(C(C)=O)c3ccccc23)CC1 the inhibition was -0.8% (inactive). With CC(=O)c1cc(-c2ccc3ccccc3c2)c(=O)n2c1CCC2 the inhibition was -1.29% (inactive). For O=C(OCC#CCSc1nnc(-c2ccco2)o1)c1ccc(F)cc1, the inhibition was -3.86% (inactive). O=C(NC1CCN(Cc2ccccc2)CC1)c1cc(Br)c(Br)[nH]1 was tested, and the inhibition was -7.58% (inactive). With CC(C)(C)OC(=O)NCCc1ccccc1/C=C/S(=O)(=O)NCc1ccc(F)cc1 the inhibition was 3.43% (inactive). In the case of COc1ccc(Cn2cc(COC(=O)N(C)Cc3ccccc3)nn2)cc1, the inhibition is reported as 0.99% (inactive). With CCC(=O)N1CCC(C(N)=O)(N2CCCCC2)CC1 the inhibition was -0.17% (inactive). With O=S1(=O)c2c(NCc3ccco3)cccc2Oc2ccccc2CN1Cc1cn(Cc2cccc(C(F)(F)F)c2)nn1 the inhibition was -2.9% (inactive). With O=C(NC(=S)Nc1cccc(-c2ccc(CO)o2)c1)c1cccs1 the inhibition was -33.9% (inactive). In the case of CCOC(=O)[C@@]12CN(C(=O)OC(C)(C)C)CC=C1N(Cc1ccc(OC)cc1)C(=O)[C@H]2CC(=O)NCc1ccc(OC)c(OC)c1, the inhibition is reported as 4.2% (inactive). For Cc1ccc(NC(=S)NNC(=O)CSc2nnc(SCc3ccccc3Cl)s2)cc1, the inhibition was 5.21% (inactive). CC(=O)NC(c1cccs1)c1cc(Br)c2cccnc2c1O (configuration not stated) was tested, and the inhibition was 20.8% (active). With O=C(NC1CCC1)c1ccc(C#Cc2cccc(F)c2)c[n+]1[O-] the inhibition was -0.65% (inactive). For CNC(=S)N/N=C/c1ccc(OCc2ccccc2)c(Br)c1, the inhibition was -1.33% (inactive). COc1ccc(Cc2nc3ccc(C(=O)N4CCC(N(C)C)C4)cc3o2)cc1 (configuration not stated) was tested, and the inhibition was 18.5% (active). In the case of NNc1nc2c(Cl)cccc2s1, the inhibition is reported as 17.2% (active). With COC(=O)[C@]12C[C@H](CC(=O)N3CCN(C(=O)C4CC4)CC3)C(=O)N(CCC3=CCCCC3)C1=C[C@H](C(C)C)O[C@@H]2C1CC1 the inhibition was 0.92% (inactive). With O=C(CSc1nnc(COc2ccccc2)n1-c1ccc(Cl)cc1)Nc1ccc2c(c1)OCO2 the inhibition was -2.77% (inactive).
